Results: PubChem BioAssay (NCATS)
Values without a mark were called inactive. Calls come from the whole dose curve; as a rule, active = well fitted activation curve with a large enough effect; inconclusive = small, poorly fitted or top-dose-only effect; inactive = flat fitted curve, though single readings scatter.

Experiment: Confirmation and Secondary Assay for Modulators of Hemoglobin Beta Chain Splicing at IVS2 654 locus (AID 910);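 note: HeLa cells stably carrying EGFP split by mutant beta-globin IVS2-654 intron; per-well total GFP intensity by laser scanning cytometry after 2-day treatment; % of control where 0% means no effect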
Settings: HeLa EGFP-654 splicing reporter, GFP fluorescence, 48 h; series mostly up to 46.1 µM; activation (splicing correction): at the top concentration
Procedure, shortened: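 Readout: per-well total peak green fluorescence (488 nm ex, 500–520 nm em) from objects 5–250 µm, reflecting correct splicing of an EGFP-654 reporter. Compounds were applied for 2 days at 37 °C to overnight-plated HeLa EGFP-654 cells; controls were DMSO and 500 nM IVS2-654 PNA.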

Row | SMILES | activation (splicing correction)
1 | Cc1[nH]c(C)c(Cl)c(=O)c1Cl | 2.37%
2 | Cc1c(NC(C)C)c(=O)n(-c2ccccc2)n1C | -0.928%
3 | NS(=O)(=O)c1cc2c(cc1C(F)(F)F)NCNS2(=O)=O | 3.86%
4 | O=C(O)c1ccccc1OP(=O)(O)O | 6.93%
5 | CC(N)CCCC(C)(C)O (stereo not drawn) | 1.25%
6 | COc1ccc(NS(=O)(=O)c2ccc(N)cc2)nn1 | 8.66%
7 | Cn1c([N+](=O)[O-])cnc1COC(N)=O | 7.34%
8 | CC(=O)NCc1c(I)c(NC(C)=O)c(I)c(C(=O)O)c1I | -2.71%
9 | CCCCCC(C)N (stereo not drawn) | -0.288%
10 | NC(=O)NC1NC(=O)NC1=O (stereo not drawn) | 1.96%
11 | O=C(Cn1ccnc1[N+](=O)[O-])NCCO | -0.0287% [at 38.3 µM]
12 | NCc1ccc(S(N)(=O)=O)cc1 | 2.19%
13 | COc1ccccc1OCC(O)CO (stereo not drawn) | -0.954%
14 | CCS(=O)(=O)CCn1c([N+](=O)[O-])cnc1C | 5.72%
15 | CCCCC1(COC(=O)CCC(=O)O)C(=O)N(c2ccccc2)N(c2ccccc2)C1=O | 5.09%
16 | O=C1c2cccc(O)c2C(=O)c2c(O)cccc21 | 1.04% [at 38.3 µM]
17 | O=C(CCBr)N1CCN(C(=O)CCBr)CC1 | 8.4%
18 | O=c1[nH]cnc2nc[nH]c12 | 2.78% [at 38.3 µM]
19 | Cc1ccsc1/C=C/C1=NCCCN1C | 2.38%
20 | CN1CCCN=C1COC(=O)C(O)(c1ccccc1)C1CCCCC1 (stereo not drawn) | 4.93%
21 | OC(CCN1CCCC1)(c1ccccc1)C1CCCCC1 (stereo not drawn) | 1.08%
22 | NC(N)=NS(=O)(=O)c1ccc(N)cc1 | 0.539%
23 | O=C(O)c1cc(=O)c2ccccc2o1 | -5.11%
